Source: PubChem
Hits are enriched below; roughly 19% of the tested compounds scored in any of these assays.
IL-1B inflam inh: inflammasome signaling inhibition, IL-1 beta readout | THP-1 LPS/ATP IL-1B secretion, AlphaLISA, 16 h; active compounds read low | activity change, % at 57.5 µM | 360,000 compounds, 4.7% hits | AID 743279; in the data active = activity change below about -50%; inconclusive = mostly about -30% to -49%
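Secreted IL-1B measured by AlphaLISA bead assay after 16 h compound exposure of THP-1 cells; compounds (final up to 57.5 uM) added 1 h before LPS (250 ng/mL) and ATP (1.25 mM) stimulation; lower signal means less secretion.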
TDP1 inh: blocks human tyrosyl-DNA phosphodiesterase 1. AID 485290. 350,000 compounds, 0.28% hits. recombinant TDP1, AlphaScreen DNA substrate cleavage. Potency, µM (titrated, usually from 130 µM), for inactives: at the top dose activity change, negative = inhibition, most hits filed as inhibitors; also: potency is read from the fitted curve at half-maximal effect; nearly all actives have a fitted effect of over 40% in size
Target sequence (Q9NUW8 whole entry, looked up): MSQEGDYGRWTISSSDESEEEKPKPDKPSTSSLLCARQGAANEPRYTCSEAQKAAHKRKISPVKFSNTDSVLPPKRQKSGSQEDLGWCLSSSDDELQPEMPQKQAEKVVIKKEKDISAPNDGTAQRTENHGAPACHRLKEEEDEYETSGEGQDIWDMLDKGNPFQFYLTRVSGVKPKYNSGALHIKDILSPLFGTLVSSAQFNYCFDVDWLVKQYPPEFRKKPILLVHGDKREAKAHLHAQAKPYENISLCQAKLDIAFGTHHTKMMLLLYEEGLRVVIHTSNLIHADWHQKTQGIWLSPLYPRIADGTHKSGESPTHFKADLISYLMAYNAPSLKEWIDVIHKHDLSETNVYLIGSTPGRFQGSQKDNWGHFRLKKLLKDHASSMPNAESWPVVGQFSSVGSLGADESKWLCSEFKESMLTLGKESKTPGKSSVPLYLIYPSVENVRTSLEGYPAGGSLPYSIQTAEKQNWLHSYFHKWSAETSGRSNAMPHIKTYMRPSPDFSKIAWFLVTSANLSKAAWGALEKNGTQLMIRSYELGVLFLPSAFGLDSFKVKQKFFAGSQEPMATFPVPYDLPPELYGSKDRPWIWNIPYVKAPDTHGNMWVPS
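Here, a 5' biotin and 3' phosphotyrosine-FITC DNA oligonucleotide reports Tdp1 activity: intact substrate bridges AlphaScreen beads, while cleavage leaves a 3' phosphate and drops signal. All incubations at room temperature.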
ELG1 DNA repair: inhibitors of ELG1-dependent DNA repair in HEK293T cells | AID 504467 | 330,000 compounds, 2.3% hits | Potency, µM (titrated, usually from 46.1 µM), inactives show at the top dose activity change, negative = inhibition, usual class: inhibitors | HEK293T ELG1-luciferase reporter, luminescence, 16 h; DNA damage induced by 5-fluorouridine; also: potency is read from the fitted curve at half-maximal effect; nearly all actives have a fitted effect of over 55% in size
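In this reporter screen, reduction of luminescence relative to DMSO vehicle indicated activity. Compounds and 5-fluorouridine were added together to 2,000 cells per well, incubated for 16 hr at 37 °C, then developed with ONE-Glo.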
TDP1 cell CPT: DT40-hTDP1 cell growth loss with CPT; chicken DT40 Tdp1-/-;hTDP1 cells + 20 nM CPT, ATP luminescence, 48 h; Potency, µM (series often up to 46.2 µM), inactives show at the top dose activity change, negative = growth inhibition, most hits filed as inhibitors; 420,000 compounds, 12% hits; also: potency is read from the fitted curve at half-maximal effect; nearly all actives have a fitted effect of over 55% in size
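Chicken DT40 Tdp1-/- cells stably complemented with human TDP1 were seeded at 400 cells/well in medium containing 20 nM camptothecin, exposed to pin-transferred compounds, and grown at 37 °C for at least 48 hr. Viability was read as ATP luminescence.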
DT40 TDP1 no CPT: qHTS for Inhibitors of human tyrosyl-DNA phosphodiesterase 1 (TDP1): qHTS in cells in absence of CPT; AID 686978, 2013; 420,000 compounds, 15% hits; Potency, µM (highest dose often 46.2 µM), inactives show top-dose activity change, negative = growth inhibition, actives largely listed as inhibitors; DT40 Tdp1-/- hTDP1 cells, no CPT, ATP luminescence, 48 h; also: potency is read from the fitted curve at half-maximal effect; nearly all actives have a fitted effect of over 55% in size
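DT40 Tdp1-/-;hTDP1 cells, no CPT (DMSO vehicle only), 400 cells/well; compounds pin-transferred; ≥48 hr, 37 °C; CellTiter-Glo 30 min RT dark, luminescence read.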
Giardia kill: kills Giardia lamblia; Giardia lamblia trophozoite viability; activity change, % at 7.66 µM, hits read low; 340,000 compounds, 0.15% hits; AID 540267; in the data active = activity change below about -80%; inconclusive = between about -30% and that limit;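 also: parasites exposed to compound for two days anaerobically before the ATP read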
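Each well holds 100 Giardia trophozoites and compound. After two days (48 hrs) at 37 deg C in anaerobic conditions, ATP is quantified by luminescence.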
* hit, by the source's call; i = inactive; ? = inconclusive; / = no result shown; [ ] = remark or other dose. Unless noted, calls follow the shape of the dose curve; as a rule, active = well fitted curve in the direction sought with a large enough effect; inconclusive = small, poorly fitted or top-dose-only effect, or another doubt; inactive = no such curve, though single readings can be large; an effect the other way counts as inactive or inconclusive. % is scaled to controls: 0 for no effect and ±100 for the full control effect.

SMILES	IL-1B inflam inh	TDP1 inh	ELG1 DNA repair	TDP1 cell CPT	DT40 TDP1 no CPT	Giardia kill
COc1ccc(/C=N/n2cnc3scc(-c4cccs4)c3c2=O)cc1OC	8	-4%	?	18µM*	?	8
CCN([C@H](CO)CC(C)C)S(=O)(=O)c1ccccc1	44	0%[56.1 µM]	22%	?	?	11
CCN(CC(=O)NC(=O)NCc1ccco1)Cc1nc2ccccc2c(=O)[nH]1	7	7%	-3%	4.6µM*	4.6µM*	4
COc1cc(C(=O)Nc2cccc3ncccc23)cc(OC)c1OC	18	-11%	?	-8%	0%	-6
CCn1c(=O)c(C(=O)Nc2ccccn2)c(O)c2ccccc21	53	-2%	-6%	5%	?	-4
O=C(O)c1cccc(N2C(=O)c3cccc(Oc4ccc(Cl)cc4)c3C2=O)c1	26	3%	?	-22%	-19%	12
COc1ccc2oc(=O)c(C(=O)NCCc3c(C)[nH]c4ccc(Br)cc34)cc2c1	/	8%	/	/	/	/
O=C(/C=C\c1ccco1)Nc1cc([N+](=O)[O-])ccc1F	22	1%	27%	2.1µM*	1.6µM*	-29
Cc1oncc1C(=O)Nc1ccc(C(F)(F)F)cc1	-24	3%	?	7.3µM*	9.2µM*	28
CN1CCN(CCCN(Cc2cccs2)C(=S)Nc2ccc(Cl)cc2)CC1	-65*	-3%	2%	?	?	-23
CCO[C@@H]1OC(C(=O)Nc2ccccc2)=C[C@H](C2CC2)[C@H]1CCCO	6	5%	13%	?	?	-6
Cc1ccc(C(=O)NN(CCC(=O)NC(C)(C)C)C2=NS(=O)(=O)c3ccccc32)cc1	-5	3%	12%	-8%	-1%	-1
O=C(c1ccccc1)N1CCN(C(=O)c2ccccc2)c2ccccc21	-11	/	/	8.2µM*	?	23
CCc1nn(CCCC(=O)NCc2ccccc2C)c(=O)c2cc3occc3n12	-3	2%	1%	-27%	0%	-9
COc1ccc(CNC(=O)C2CCCN(S(=O)(=O)c3ccc(F)cc3)C2)cc1 (centres undefined)	7	2%	-27%	?	?	-18
CCOC(=O)c1cc(-c2ccccc2)n(CCC(=O)NCCc2ccc(OC)c(OC)c2)c1C	/	9%	/	21µM*	23µM*	/
CC(C)S(=O)(=O)c1csc(NC(=O)Nc2cc(Cl)ccc2Cl)c1Cl	-101*	3%	21µM*	16µM*	?	-2
NC(Cc1ccc(F)cc1)c1csc(NC(=O)NC(c2ccccc2)c2ccccc2)n1 (centres undefined)	-53*	/	/	15µM*	13µM*	/
Cc1ccc(N(C(=O)c2csnn2)C(C(=O)NC2CCCC2)c2ccccn2)c(C)c1 (centres undefined)	29	3%	-9%	2%	-22%	12
CCc1ccccc1N1C(=O)N(Cc2cccc(Cl)c2)c2ccccc2S1(=O)=O	/	5%	/	?	?	/
CCOC(=O)c1ccc(NC(=O)Nc2ccc3snnc3c2)cc1	/	8%	/	?	2.9µM*	/
CCc1nn(CC(=O)NCCc2ccc(Cl)cc2)c(=O)c2cc3ccccc3n12	/	-1%	/	?	?	/
Cc1nc2ccc(S(=O)(=O)NC(C(=O)N3CCN(c4ccc(Cl)cc4)CC3)C(C)C)cc2s1 (centres undefined)	/	9%	/	?	?	/
Nc1nc2ccccc2cc1C(=O)NCc1cccs1	48	/	/	9.2µM*	7.3µM*	/
CC1=NN(C(N)=S)C(=O)C1N=Nc1ccc(C)c(Br)c1 (centres undefined)	12	/	?	13µM*	16µM*	-21
COC(=O)c1ccc(/C=N/Nc2nc(N3CCCCC3)nc(N3CCCCC3)n2)cc1	0	5%	7%	-9%	-44%	-15
C[C@H](NC(=O)C1CCN(S(=O)(=O)c2ccccc2)CC1)C(=O)NCc1ccc(F)cc1	12	0%	9%	-3%	7%	29
CC(/C=N/NC(=O)c1ccccc1F)c1ccccc1 (centres undefined)	-5	/	?	-11%	22%	10
